Format in all cases: functional
The target of experiment [1] is Solute carrier family 2, facilitated glucose transporter member 1 (Homo sapiens) (UniProt P11166). Briefly: ST_JUDE_LEISH: Cytotoxicity at 2uM final concentration against transgenic Leishmania Mexicana promastigotes LmGLUT1 that are glucose transport deficient and complemented with the human glucose transporter GLUT1. Activity is measured by DNA content using SYBR green in vitro.

Experiment [2] deals with Hexose transporter 1 (Plasmodium falciparum) (UniProt O97467). Briefly: ST_JUDE_LEISH: Cytotoxicity at 2uM final concentration against transgenic Leishmania Mexicana promastigotes LmPfHT that are glucose transport deficient and complemented with the Plasmodium falciparum hexose transporter. Activity is measured by DNA content using SYBR green in vitro.
Experiment [3] addresses Glucose transporter (Leishmania mexicana) (UniProt O61059). Nature of the experiment: ST_JUDE_LEISH: Cytotoxicity at 2uM final concentration against transgenic Leishmania Mexicana promastigotes LmGT2 that are glucose transport deficient and complemented with the L. Mexicana glucose transporter 2. Activity is measured by DNA content using SYBR green in vitro.

Chain of Solute carrier family 2, facilitated glucose transporter member 1 (Homo sapiens) (P11166 whole entry): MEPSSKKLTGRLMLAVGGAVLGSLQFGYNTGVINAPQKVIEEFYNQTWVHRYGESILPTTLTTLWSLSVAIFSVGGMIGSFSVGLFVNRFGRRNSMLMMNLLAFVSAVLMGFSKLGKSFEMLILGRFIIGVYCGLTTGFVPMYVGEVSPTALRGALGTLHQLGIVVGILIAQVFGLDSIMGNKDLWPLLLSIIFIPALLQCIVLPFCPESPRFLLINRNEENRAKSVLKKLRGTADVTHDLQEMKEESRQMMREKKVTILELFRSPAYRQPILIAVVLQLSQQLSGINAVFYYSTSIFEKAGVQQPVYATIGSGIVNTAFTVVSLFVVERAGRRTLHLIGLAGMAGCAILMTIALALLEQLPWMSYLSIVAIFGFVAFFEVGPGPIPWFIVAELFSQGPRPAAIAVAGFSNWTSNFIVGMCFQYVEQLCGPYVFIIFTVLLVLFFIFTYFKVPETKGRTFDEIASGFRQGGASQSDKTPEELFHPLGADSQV

With `CN1CCN(CC(=O)Nc2cccc(-c3cccc(-c4nc5cc(C(F)(F)F)ccc5[nH]4)c3)c2)CC1`, the inhibition in experiment [1] stood at 3.23%; in experiment [2], 2.92%; in experiment [3] it was 3.87%.

For the compound `CCC(C)OC(=O)C1=C(C)NC2=C(C(=O)CC(c3ccc(OC)c(OC)c3)C2)C1c1ccc(C)o1` (stereo not drawn), the inhibition in experiment [1] came to 2.36%; in experiment [2], 8.1%; in experiment [3], 3.8%.

Take `O=C(Nc1cccc(-c2cccc(-c3nc4cc(F)ccc4[nH]3)c2)c1)c1ccncc1`: the inhibition in experiment [1] turned out to be 0.54%; in experiment [2] it was 0.29%; in experiment [3], 0.2%.

For `Cn1nccc1C(=O)NCCNCc1ccc(-c2ccc(-c3nc4cc(C(F)(F)F)ccc4[nH]3)cc2)cc1`, the figures for the inhibition in experiment [1], in experiment [2] and in experiment [3] were 6.01%, 0.59% and 4.43%, respectively.

On to `C(=N\Nc1nccc2sc(-c3ccccc3)cc12)/c1cccnc1`, for which the inhibition in experiment [1] was 4.32%; in experiment [2] it was 3.5%; in experiment [3], 3.16%.

Turning to `Cc1cnc(C(=O)Nc2ccc3c(c2)CCCN(Cc2c[nH]c4cnccc24)C3)cn1`, the results for the inhibition in experiment [1], in experiment [2] and in experiment [3] were 11.1%, 11.4% and 9.32%, respectively.

For the compound `CCN(CC)CCN(Cc1ccc(-c2ccc(C(F)(F)F)cc2)cc1)C(=O)Cn1c(CCC2CCCCC2)nc(=O)c2ccccc21`, the inhibition in experiment [1] was 0.48%; in experiment [2], 1.35%; in experiment [3], 0.43%.

As for `COc1ccc2c(N/N=C/c3cccc([N+](=O)[O-])c3)ccnc2c1`, the inhibition in experiment [1] is -2.24%; in experiment [2], -3.16%; in experiment [3] it was -0.29%.

As for `c1cncc(CCNCc2ccc(-c3ccc(CNC4Cc5ccccc5C4)cc3)cc2)c1`, the figures for the inhibition in experiment [1], in experiment [2] and in experiment [3] were 5.14%, 3.57% and 3.87%, respectively.

For the compound `O=C(c1ccc(Br)o1)N1N=C(c2cccs2)CC1c1ccc(Br)cc1` (stereo not drawn), the inhibition in experiment [1] stood at 5.77%; in experiment [2], 7.79%; in experiment [3], 3.94%.

As for `CC(C)CCNc1nc2ccccc2nc1Nc1cccc(C(F)(F)F)c1`, the inhibition was 2.21% in experiment [1], 3.55% in experiment [2] and 2.32% in experiment [3].

Consider `Cc1cccc2nc(-c3ccc(-c4ccc(CN5CCN(CCN6CCOCC6)CC5)cc4)cc3)[nH]c12`, for which the inhibition in experiment [1] was 6.69%; in experiment [2], 8.97%; in experiment [3], -1.08%.

In the case of `N=C1C=C(N)C(=O)c2ccccc21`, the inhibition in experiment [1] stood at 89%; in experiment [2], 100%; in experiment [3], 94.2%.

As for `CN1CCC(N2CCN(Cc3cccc(-c4cccc(-c5nc6ccccc6[nH]5)c4)c3)CC2)CC1`, the inhibition in experiment [1] is -4.87%; in experiment [2] it was 0.09%; in experiment [3] it was -3.95%.

Turning to `CCOc1cc(OCC)c2ccccc2c1CNCCCCCCNCc1c(OCC)cc(OCC)c2ccccc12`, the inhibition came to 83.2% in experiment [1], 50.7% in experiment [2] and 56.7% in experiment [3].

As for `COc1cccc(NC(=O)CSc2nc(-c3ccccc3Cl)ns2)c1`, the results for the inhibition in experiment [1], in experiment [2] and in experiment [3] were 5.33%, 4.86% and 6.13%, respectively.

As to `O=C(Nc1cc(Cl)cc(Cl)c1)Nc1ccccc1C(=O)NC1CCCCC1`, the inhibition in experiment [1] is -0.12%; in experiment [2], -1.94%; in experiment [3], 0.23%.

Turning to `Cc1cc(OCC2CCN(c3ccc(C(=O)NC4CC4)cn3)CC2)ccc1F`, the results for the inhibition in experiment [1], in experiment [2] and in experiment [3] were 0.67%, 1.45% and -6.22%, respectively.

For `Cc1nc2ccc3ccc(CNc4ccc(C(=O)CC(CCC(=O)O)C(=O)O)cc4)cc3c2c(=O)[nH]1` (stereo not drawn), the inhibition in experiment [1] was -0.57%; in experiment [2], -1.01%; in experiment [3], -0.36%.

`CCc1cccc(NC(=O)c2ccc(CN3CCCN(CC4CCCCC4)CC3)cc2)c1`: the results for the inhibition in experiment [1], in experiment [2] and in experiment [3] were 10.3%, 10% and 13.4%, respectively.

As to `O=C(CCN1C(=O)c2ccccc2C1=O)N1CCN(CC=Cc2ccccc2)CC1`, the inhibition was -1.54% in experiment [1], -1.32% in experiment [2] and -1.76% in experiment [3].

For `Cn1cncc1C(=O)Nc1cccc(-c2ccc(-c3nc4ccccc4[nH]3)s2)c1`, the inhibition in experiment [1] is 3.45%; in experiment [2], 2.88%; in experiment [3] it was 4.94%.

For the compound `Cc1cc(N2CCC(NS(=O)(=O)c3ccccc3)CC2)nc(Nc2cccc(C#N)c2)n1`, the inhibition in experiment [1] was 44.5%; in experiment [2] it was 41.9%; in experiment [3], 45.6%.

In the case of `COc1ccc2ccc(F)c(CCN3CCC(NCc4cc5c(cn4)OCCO5)CC3)c2n1`, the inhibition in experiment [1] is 8.37%; in experiment [2] it was 14%; in experiment [3] it was 22.4%.

Regarding `CC1(C)N=C(NC(=O)c2cc([N+](=O)[O-])cc([N+](=O)[O-])c2)N=C(N)N1OCc1cccc2ccccc12`, the figures for the inhibition in experiment [1], in experiment [2] and in experiment [3] were -1.97%, -0.29% and -0.37%, respectively.

As for `COc1cccc(-c2cc3nc4c(c(NCCCn5ccnc5)n3n2)CCCC4)c1`, the inhibition was 2.73% in experiment [1], 5.03% in experiment [2] and 2.77% in experiment [3].

Consider `O=[N+]([O-])c1cccc(C(Nc2ccccn2)c2ccc3cccnc3c2O)c1` (stereo not drawn), for which the inhibition was 4.63% in experiment [1], 5.86% in experiment [2] and 4.17% in experiment [3].

For the compound `CCn1c(-c2nonc2N)nc2c(-c3ccccc3)ncc(OCCCCNCCc3ncc[nH]3)c21`, the inhibition in experiment [1] is -0.2%; in experiment [2], -0.76%; in experiment [3] it was -0.64%.

With `COc1cc2s/c(=N\C(=O)c3cccc([N+](=O)[O-])c3)n(C)c2cc1OC`, the inhibition in experiment [1] was 9.71%; in experiment [2], 10.7%; in experiment [3] it was 6.9%.

`N#Cc1cncc(-c2nc3c(N4CCC(Cc5ccccc5)CC4)cccc3n2C2CCNC2)c1` (stereo not drawn): the results for the inhibition in experiment [1], in experiment [2] and in experiment [3] were -0.31%, -0.39% and -0.61%, respectively.

In the case of `CCOC(=O)CNC(=O)N1CCN(C(=O)NCC(=O)OCC)CC1`, the inhibition in experiment [1] stood at 0.06%; in experiment [2] it was 0.22%; in experiment [3] it was 1.45%.

Take `CN(C)CCCOc1cccc(CCNCc2cccc(Oc3ccc(Cl)cc3)c2)c1`: the results for the inhibition in experiment [1], in experiment [2] and in experiment [3] were 2.64%, 2.34% and 0%, respectively.

Take `COc1ccc2ncc(F)c(CCN3CC(O)C(CNCc4ccc(F)cc4)C3)c2n1` (stereo not drawn): the inhibition in experiment [1] stood at 3.37%; in experiment [2], 3.9%; in experiment [3] it was 2.68%.

For `OC(c1cc(C(F)(F)F)nc2c(F)cccc12)C1CCCCN1` (stereo not drawn), the inhibition in experiment [1] came out at 0.27%; in experiment [2], 1.52%; in experiment [3], 1.48%.

Regarding `CN(C)CCOc1ccc(-c2cc(-c3ccncc3)c(-c3ccc(Cl)c(O)c3)o2)cc1`, the inhibition was 1.31% in experiment [1], 1.64% in experiment [2] and 0.33% in experiment [3].

With `CN(C)C(=O)O[C@@H]1CN[C@H](C#Cc2cc3ncnc(Nc4ccc5c(cnn5Cc5cccc(F)c5)c4)c3s2)C1`, the figures for the inhibition in experiment [1], in experiment [2] and in experiment [3] were 10.1%, 9.66% and 10.1%, respectively.

By inhibition is commonly meant the relative decrease from the control value, in per cent.

These data come from ChEMBL document CHEMBL3433997, “St. Jude Leishmania screening dataset” (2016).
